TDP1 cell noCPT – qHTS for Inhibitors of human tyrosyl-DNA phosphodiesterase 1 (TDP1): qHTS in cells in absence of CPT; DT40 Tdp1-/- hTDP1 cells, no CPT, ATP luminescence, 48 h; Potency, µM (highest dose often 46.2 µM), inactives show at the highest dose activity change, negative = growth inhibition, most hits filed as inhibitors; 420,000 compounds, 15% hits; AID 686978, 2013; further: potency means the concentration at half of the fitted maximal effect; nearly all actives have a fitted effect of over 55% in size
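A cellular qHTS used chicken DT40 cells lacking endogenous Tdp1 but carrying stably transfected human TDP1. Compounds were applied without camptothecin, and cell growth kinetics were judged by ATP-dependent luminescence after ≥48 hr.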
HT1080-NT tox – qHTS for induction of synthetic lethality in tumor cells producing 2HG: qHTS for the HT-1080-NT fibrosarcoma cell line; HT-1080-NT fibrosarcoma viability, CellTiter-Glo ATP luminescence, 48 h; Potency, µM (doses to about 46.1 µM), for inactives: top-dose activity, negative = less viability, usual class: cytotoxic; 360,000 compounds, 1.6% hits; AID 686970, 2013;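 further: NT is the 2HG producing partner of a matched IDH1 knockdown line; potency means the concentration at half of the fitted maximal effect; 0% = DMSO-treated cells and -100% = media-only wells without cells; nearly all actives have a fitted effect of over 55% in size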
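Fibrosarcoma NT cells, 750 per well in 5% FBS RPMI, were exposed to compound for 48 hours. Viability: CellTiter-Glo luminescence.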
TDP1 cell CPT – qHTS for Inhibitors of human tyrosyl-DNA phosphodiesterase 1 (TDP1): qHTS in cells in presence of CPT; chicken DT40 Tdp1-/-;hTDP1 cells + 20 nM CPT, ATP luminescence, 48 h; 420,000 compounds, 12% hits; AID 686979, 2013; Potency, µM (doses to about 46.2 µM), without a hit: top-dose activity change, negative = growth inhibition, actives largely listed as inhibitors; further: potency means the concentration at half of the fitted maximal effect; nearly all actives have a fitted effect of over 55% in size
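Cell growth measured by CellTiter-Glo luminescence after a minimum 48 h, 37 C compound exposure with 20 nM CPT in Tdp1-knockout DT40 cells stably expressing hTDP1, seeded 400/well; qHTS titration format.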
HT1080 IDH1KD tx – qHTS for induction of synthetic lethality in tumor cells producing 2HG: qHTS for the HT-1080-IDH1KD cell line. HT-1080 IDH1 knockdown viability, ATP luminescence, 48 h. Potency, µM (titrated, usually from 46.1 µM), without a hit: at the top dose activity, negative = toxicity, most hits filed as cytotoxic. 360,000 compounds, 2% hits. AID 686971, 2013;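 further: potency means the concentration at half of the fitted maximal effect; 0% = DMSO wells and -100% = cell-free medium wells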
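After a 2 h attachment period, IDH1KD HT-1080 cells took pin-transferred compound for 48 h at 37 °C; ATP-based luminescence after 10 min room-temperature reagent incubation reported viability.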
IL1B secr inh – qHTS for Inhibitors of Inflammasome Signaling: IL-1-beta AlphaLISA Primary Screen. 360,000 compounds, 4.7% hits. THP-1 LPS/ATP IL-1B secretion, AlphaLISA, 16 h; hits give low values. activity change, % at 57.5 µM; in the data active means activity change below about -50%; inconclusive means mostly about -30% to -49%
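Secreted IL-1B measured by AlphaLISA bead assay after 16 h compound exposure of THP-1 cells; compounds (final up to 57.5 uM) added 1 h before LPS (250 ng/mL) and ATP (1.25 mM) stimulation; lower signal means less secretion.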
* hit, by the source's call; ? = inconclusive; . = no result given; [ ] = remark or other dose. Most compounds without a hit are left out; they make up all but 19% or so of the library. Unless noted, the call rests on the fitted dose curve; in most records, active means well fitted curve in the direction sought with a large enough effect; inconclusive means small, poorly fitted or top-dose-only effect, or another doubt; inactive means no such curve, though single readings can be large; an effect the other way counts as inactive or inconclusive. Unless noted, on the % scale 0 is the no-effect control and ±100 the full control effect.

SMILES	TDP1 cell noCPT	HT1080-NT tox	TDP1 cell CPT	HT1080 IDH1KD tx	IL1B secr inh
Nc1[nH]c(C(=O)c2ccccc2)c(-c2cccnc2)c1C(=O)NCCc1ccc(Cl)cc1Cl	?	-14%	?	-10%	-3
CC(C)(C)c1cc(S(=O)(=O)CCc2ccccn2)cc(C(C)(C)C)c1F	15µM*	?	13µM*	?	-88*
CC(C)CN(C(=O)CSc1nc2ccccc2[nH]1)C1CCS(=O)(=O)C1 (stereo not drawn)	2%	11%	-10%	20%	-1
O=S(=O)(NCCS(=O)(=O)N1CCN(c2ccccc2)CC1)c1ccccc1	?	-13%	-19%	-7%	-5
COc1ccc(NC(=O)CN(c2ccc(C)cc2)S(=O)(=O)c2cccc3nonc23)cc1OC	16µM*	.	-19%	.	.
Cc1cc(Br)ccc1NC(=O)CN(C)C(=O)CN1C(=O)NC(C)(C2CC2)C1=O (stereo not drawn)	-4%	2%[9.24 µM]	-25%	-6%	19
COc1cc(OC)cc(C(=O)NCCc2csc(-c3cccc(C)c3)n2)c1	16µM*	.	15µM*	.	.
CC(=O)Nc1ccc(S(=O)(=O)NC2(C(F)(F)F)C(=O)Nc3c2c(=O)[nH]c(=O)n3Cc2ccco2)cc1 (stereo not drawn)	8%	1%	?	6%	9
CC1(C(=O)Nc2cccc3cccnc23)CCN1C(=O)Cc1ccc(Cl)cc1Cl (stereo not drawn)	21µM*	-15%	21µM*	-18%	-22
COC(=O)c1ccc(NC(=O)c2ccc3nc(C)sc3c2)cc1	-1%	-12%	-6%	-13%	34
OC[C@@H]1O[C@@H](n2cnc3c(N[C@H]4CCC[C@@H]4O)ncnc32)[C@H](O)[C@H]1O	-3%	.	6%	.	.
Cc1cc(N2CCCCC2)nc2ccc(NC(=O)c3cccc(F)c3)cc12	7.3µM*	.	7.3µM*	.	.
CN(C(=O)C1CCN(S(=O)(=O)c2cccs2)CC1)C1CCCCC1	-16%	1%	-17%	4%[9.24 µM]	12
CCCCn1nnc(NC(=S)NC(=O)c2ccc(-c3cccc(Cl)c3Cl)o2)n1	23µM*	-3%	10µM*	1%	10
CCOC(=O)[C@]12CCC=C1N(Cc1ccc(Cl)cc1Cl)C(=O)[C@H](CC(=O)NCCC(C)C)C2	21µM*	?	?	?	0
COc1ccc(N2CSC3=C(C#N)C(c4cccs4)CC(=O)N3C2)cc1 (stereo not drawn)	2%	5%	-1%	-7%	-5
NC(c1ccccc1)c1csc(NC(=O)Nc2cccc(Cl)c2)n1 (stereo not drawn)	?	21µM*	?	16µM*	-104*
CCO[C@@H]1OC(C(=O)N2CCN(Cc3ccccc3)CC2)=C[C@H](c2csc3ccccc23)[C@H]1CCCO	29µM*	?	13µM*	-23%	-54*
CC(=O)Nc1ccc(S(=O)(=O)Nc2ccc(Cc3ccncc3)cc2)cc1	9.2µM*	?	?	-6%	-5
Cc1cc(C(=O)NCc2ccc(Cl)cc2)c2c(C)nn(-c3ccccc3)c2n1	-17%	.	-2%	.	.
CN(C)c1ccc(CNC(=O)c2ccc3c(c2)N(C)C(=O)C2CCCCN32)cc1 (stereo not drawn)	?	.	18µM*	.	.
CCOc1ccccc1N1CCN(C(=O)CSc2ccc3c(c2)OCCO3)CC1	?	-1%	-16%	12%	-12
CCOC(=O)CNC(=O)Nc1cc(C(=O)NCc2ccc(C(C)C)cc2)ccc1N1CCCC1	-26%	.	?	.	.
Cc1ccc(C)c(Oc2coc3cc(OC(=O)c4cccs4)ccc3c2=O)c1	?	1%	29µM*	18%	29
CCCNC(=O)Cn1c(=O)n(CC2CCC(C(=O)NC)CC2)c(=O)c2sccc21 (stereo not drawn)	7%	.	5%	.	.
SMILES	TDP1 cell noCPT	HT1080-NT tox	TDP1 cell CPT	HT1080 IDH1KD tx	IL1B secr inh
COCCNc1nc(NCCCN2CCCC2=O)c2sccc2n1	-6%	15%	-3%	0%	0
C/C(=N/NC(=O)CN(c1ccccc1)S(=O)(=O)c1ccccc1)c1ccccc1O	9.2µM*	?	18µM*	?	49
Cc1cccc(S(=O)(=O)N2CN(Cc3ccco3)c3nc4ccccc4nc32)c1	?	-11%	18µM*	-17%	-13
CCOC(=O)c1c(NC(=O)c2ccco2)n(C2CCCCC2)c2nc3ccccc3nc12	8.2µM*	?	7.3µM*	16µM*	-21
CC(C)(C)c1nc(CN2CCCCC2)cc(CN2CCCCC2)c1O	?	-9%	18µM*	-6%	-6
O=C(COC(=O)C1CC2CCCC(C1)C2=O)NC1CCCCC1 (stereo not drawn)	1%	-1%	8%	-1%	29
C#CCN(C[C@@H]1[C@@H](OC(=O)NCc2ccc(OC)c(OC)c2)[C@@H](OC(=O)NCc2ccc(OC)c(OC)c2)Cn2c(=O)ccc(=O)n21)S(=O)(=O)c1ccc(C)cc1	15µM*	9.2µM*	16µM*	21µM*	-106*
C=CCn1c(C)cc(C(=O)CN2C(=O)NC3(CCCc4ccccc43)C2=O)c1C (stereo not drawn)	?	-7%	?	-9%	-22
COc1ccc(NC(=O)[C@H](Cc2ccccc2)N2Cc3ccccc3C2=O)cc1OC	-17%	.	-7%	.	.
Cc1ccc(C)c(N2CCN(c3nc4ccccc4c(=O)n3-c3ccc(Cl)cc3)CC2)c1	21µM*	.	5.8µM*	.	.
CSc1nc(-c2ccc(Cl)cc2)nc(N)c1C#N	0%	?	-2%	-7%	32
C=CCNc1ncnc2c1ncn2[C@H]1CN(CCN2CCOCC2)C[C@@H](CO)O1	10%	?	-3%	12%	1
Cc1cc(C)c(NC(=O)Cn2c(=O)n(Cc3ccc4c(c3)OCO4)c(=O)c3ccccc32)c(C)c1	?	.	-27%	.	.
CCN1C(=O)N[C@H](c2ccc(Br)cc2)C(C(C)=O)=C1C	16µM*	2%	21µM*	3%	36
COC(=O)[C@@]12C[C@@H](CC(=O)N3CCCC3)C(=O)N(CCc3ccc(OC)c(OC)c3)C1=CCC(C)(C)C2	?	1%	?	-1%	-5
O=C(c1ccco1)N1CCN(c2ccc([N+](=O)[O-])cc2F)CC1	-16%	-17%	?	-1%	8
CC(=O)Nc1ccc(/C=C/c2ccnc3ccccc23)cc1[N+](=O)[O-]	?	.	1.4µM*	.	.
CCOC(=O)/C(=N\Nc1ccccc1[N+](=O)[O-])c1csc(N)n1	?	-2%	?	-1%	-26
COc1ccc(Nc2nc(C)cc(C)c2C#N)cc1OC	-15%	0%	-13%	2%	-9
CCOc1ccccc1NC(=O)C1=C(C)Nc2ncnn2C1c1ccco1 (stereo not drawn)	?	.	-25%	.	.
